Assay results reported in the supplement of paper PMC11732987, “Enantioselective OTUD7B fragment discovery through chemoproteomics screening and high-throughput optimisation” (Communications Chemistry, 2025).

Assays:
Assay in all cases: log2 ratio of Biotin-Ahx-Ub-VS probe labelling (fragment/DMSO); higher = less target engagement (more negative = stronger competition), active = hit call of the paper (q ≤ 0.05, log2 ratio ≤ -1)
Conditions in all cases: compound concentration: 200 uM; treatment time: 3 h
ALG13 = target: T1, ALG13 (UniProt Q9NP73)
T1 sequence (whole entry): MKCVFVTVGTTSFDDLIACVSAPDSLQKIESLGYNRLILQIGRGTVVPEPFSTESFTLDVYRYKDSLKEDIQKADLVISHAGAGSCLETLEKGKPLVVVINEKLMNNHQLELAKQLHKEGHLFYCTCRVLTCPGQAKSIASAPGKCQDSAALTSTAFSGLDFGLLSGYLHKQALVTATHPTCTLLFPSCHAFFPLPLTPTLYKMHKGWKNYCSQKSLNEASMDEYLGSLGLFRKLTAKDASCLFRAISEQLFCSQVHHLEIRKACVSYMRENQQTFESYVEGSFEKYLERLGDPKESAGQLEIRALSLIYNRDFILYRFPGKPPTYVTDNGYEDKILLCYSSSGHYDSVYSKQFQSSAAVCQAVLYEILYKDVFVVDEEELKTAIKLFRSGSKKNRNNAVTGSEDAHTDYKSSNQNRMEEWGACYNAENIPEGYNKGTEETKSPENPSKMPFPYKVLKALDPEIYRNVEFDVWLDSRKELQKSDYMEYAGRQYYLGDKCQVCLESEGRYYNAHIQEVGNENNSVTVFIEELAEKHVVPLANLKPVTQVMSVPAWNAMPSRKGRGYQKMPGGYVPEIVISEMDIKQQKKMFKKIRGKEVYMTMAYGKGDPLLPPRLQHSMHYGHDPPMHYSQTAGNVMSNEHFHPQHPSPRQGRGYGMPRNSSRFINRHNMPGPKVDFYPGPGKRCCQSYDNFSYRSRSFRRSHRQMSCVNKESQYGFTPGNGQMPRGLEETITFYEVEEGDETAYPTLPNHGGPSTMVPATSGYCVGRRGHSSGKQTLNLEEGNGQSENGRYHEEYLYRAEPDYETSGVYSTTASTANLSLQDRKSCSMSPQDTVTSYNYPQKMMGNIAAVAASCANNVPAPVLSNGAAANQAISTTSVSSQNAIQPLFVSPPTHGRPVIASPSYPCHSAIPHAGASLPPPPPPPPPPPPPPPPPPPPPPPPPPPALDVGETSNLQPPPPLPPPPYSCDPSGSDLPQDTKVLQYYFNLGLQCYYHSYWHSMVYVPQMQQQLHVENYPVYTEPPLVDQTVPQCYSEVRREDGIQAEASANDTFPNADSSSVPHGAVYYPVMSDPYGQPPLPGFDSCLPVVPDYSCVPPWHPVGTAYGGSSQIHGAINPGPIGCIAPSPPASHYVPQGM
Method in brief: (§1)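 HEK293T lysate (495 µg per sample, in Tris/CHAPS/IGEPAL buffer with protease inhibitors) was exposed in triplicate for 3 h to fragment at 200 µM or to vehicle, then to Biotin-Ahx-Ub-VS at 0.5 µM final for 1 h. Labelled DUBs were enriched on NeutrAvidin, digested with LysC and trypsin, and analysed by diaPASEF LC-MS/MS. Spectronaut label-free quantities were normalised to the global median, and values are average log2 ratios of fragment over vehicle from an unpaired t-test. Only proteins with ≥2 unique peptides were used.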

ATXN3 = ATXN3 (UniProt P54252)
Sequence of ATXN3 (P54252 whole entry): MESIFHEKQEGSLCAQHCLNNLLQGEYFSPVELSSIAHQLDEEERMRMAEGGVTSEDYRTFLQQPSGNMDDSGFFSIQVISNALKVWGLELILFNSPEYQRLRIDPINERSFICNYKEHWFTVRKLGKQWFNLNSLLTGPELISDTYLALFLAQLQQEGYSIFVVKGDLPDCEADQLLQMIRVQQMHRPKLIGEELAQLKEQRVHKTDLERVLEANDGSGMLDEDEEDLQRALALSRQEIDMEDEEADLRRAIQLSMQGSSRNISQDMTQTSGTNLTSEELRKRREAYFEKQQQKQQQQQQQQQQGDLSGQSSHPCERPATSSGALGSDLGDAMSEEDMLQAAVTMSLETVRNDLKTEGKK
Method in brief: as §1

BAP1 = target: T2, BAP1 (UniProt Q92560)
T2 sequence (whole entry): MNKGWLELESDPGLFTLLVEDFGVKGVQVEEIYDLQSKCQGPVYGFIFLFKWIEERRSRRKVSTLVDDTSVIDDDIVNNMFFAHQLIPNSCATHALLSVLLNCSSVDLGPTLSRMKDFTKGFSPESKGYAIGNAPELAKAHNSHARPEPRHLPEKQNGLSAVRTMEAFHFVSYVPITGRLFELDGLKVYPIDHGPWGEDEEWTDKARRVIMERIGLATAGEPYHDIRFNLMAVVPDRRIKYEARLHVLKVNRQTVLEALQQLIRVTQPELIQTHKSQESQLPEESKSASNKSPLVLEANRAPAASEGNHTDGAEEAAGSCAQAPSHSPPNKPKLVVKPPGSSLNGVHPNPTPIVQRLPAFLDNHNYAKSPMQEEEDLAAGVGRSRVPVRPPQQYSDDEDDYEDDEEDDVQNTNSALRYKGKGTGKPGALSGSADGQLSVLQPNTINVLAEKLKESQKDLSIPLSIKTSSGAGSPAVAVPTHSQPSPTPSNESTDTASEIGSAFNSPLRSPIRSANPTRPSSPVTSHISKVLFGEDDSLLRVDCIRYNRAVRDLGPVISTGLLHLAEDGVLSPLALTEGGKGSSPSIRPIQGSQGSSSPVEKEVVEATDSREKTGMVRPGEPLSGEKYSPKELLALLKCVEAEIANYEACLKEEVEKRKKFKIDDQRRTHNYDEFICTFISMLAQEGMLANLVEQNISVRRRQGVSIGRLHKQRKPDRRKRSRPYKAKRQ
Method in brief: as §1

EIF3F = EIF3F (UniProt O00303)
Sequence of EIF3F (O00303 whole entry): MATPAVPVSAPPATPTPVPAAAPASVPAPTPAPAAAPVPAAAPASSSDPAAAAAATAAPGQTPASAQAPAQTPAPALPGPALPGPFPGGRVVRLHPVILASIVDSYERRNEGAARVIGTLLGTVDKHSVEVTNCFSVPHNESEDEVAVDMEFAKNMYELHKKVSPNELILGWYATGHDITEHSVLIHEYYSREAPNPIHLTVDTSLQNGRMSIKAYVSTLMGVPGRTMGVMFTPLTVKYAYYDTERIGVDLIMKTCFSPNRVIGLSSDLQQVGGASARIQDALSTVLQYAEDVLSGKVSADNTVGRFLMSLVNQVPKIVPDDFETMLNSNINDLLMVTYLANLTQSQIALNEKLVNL
Method in brief: as §1

EIF3H = EIF3H (UniProt O15372)
Sequence of EIF3H (O15372 whole entry): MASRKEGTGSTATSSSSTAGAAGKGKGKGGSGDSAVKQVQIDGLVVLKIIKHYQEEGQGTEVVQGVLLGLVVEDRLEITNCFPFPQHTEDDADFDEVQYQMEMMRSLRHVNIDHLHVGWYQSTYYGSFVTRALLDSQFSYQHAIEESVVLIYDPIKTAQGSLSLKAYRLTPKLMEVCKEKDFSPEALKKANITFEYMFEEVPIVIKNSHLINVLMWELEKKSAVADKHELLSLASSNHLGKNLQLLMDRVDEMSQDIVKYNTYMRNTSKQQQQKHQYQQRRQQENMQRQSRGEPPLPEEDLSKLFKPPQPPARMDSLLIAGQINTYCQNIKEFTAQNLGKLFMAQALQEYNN
Method in brief: as §1

FAM105A = target: T3, FAM105A (UniProt Q9NUU6)
T3 sequence (whole entry): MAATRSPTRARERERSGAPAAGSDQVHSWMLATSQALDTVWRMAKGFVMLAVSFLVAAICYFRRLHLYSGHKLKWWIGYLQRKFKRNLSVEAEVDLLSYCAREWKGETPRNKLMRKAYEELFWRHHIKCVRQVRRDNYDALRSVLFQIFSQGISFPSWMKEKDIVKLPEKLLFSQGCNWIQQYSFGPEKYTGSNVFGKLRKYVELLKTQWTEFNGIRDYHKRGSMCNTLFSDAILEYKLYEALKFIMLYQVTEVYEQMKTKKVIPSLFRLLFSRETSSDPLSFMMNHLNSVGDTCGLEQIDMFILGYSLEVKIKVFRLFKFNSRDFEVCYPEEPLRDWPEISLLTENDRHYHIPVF
Method in brief: as §1

OTUB1 = OTUB1 (UniProt Q96FW1)
Sequence of OTUB1 (Q96FW1 whole entry): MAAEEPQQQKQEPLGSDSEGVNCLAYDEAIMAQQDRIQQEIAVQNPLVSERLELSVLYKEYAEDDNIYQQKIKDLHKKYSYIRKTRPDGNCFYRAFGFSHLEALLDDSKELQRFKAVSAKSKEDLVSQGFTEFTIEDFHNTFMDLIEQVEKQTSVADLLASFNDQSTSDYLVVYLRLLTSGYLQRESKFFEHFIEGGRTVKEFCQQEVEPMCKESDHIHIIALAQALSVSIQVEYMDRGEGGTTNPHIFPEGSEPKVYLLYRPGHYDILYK
Method in brief: as §1

OTUD4 = target: T4, OTUD4 (UniProt Q01804)
T4 sequence (whole entry): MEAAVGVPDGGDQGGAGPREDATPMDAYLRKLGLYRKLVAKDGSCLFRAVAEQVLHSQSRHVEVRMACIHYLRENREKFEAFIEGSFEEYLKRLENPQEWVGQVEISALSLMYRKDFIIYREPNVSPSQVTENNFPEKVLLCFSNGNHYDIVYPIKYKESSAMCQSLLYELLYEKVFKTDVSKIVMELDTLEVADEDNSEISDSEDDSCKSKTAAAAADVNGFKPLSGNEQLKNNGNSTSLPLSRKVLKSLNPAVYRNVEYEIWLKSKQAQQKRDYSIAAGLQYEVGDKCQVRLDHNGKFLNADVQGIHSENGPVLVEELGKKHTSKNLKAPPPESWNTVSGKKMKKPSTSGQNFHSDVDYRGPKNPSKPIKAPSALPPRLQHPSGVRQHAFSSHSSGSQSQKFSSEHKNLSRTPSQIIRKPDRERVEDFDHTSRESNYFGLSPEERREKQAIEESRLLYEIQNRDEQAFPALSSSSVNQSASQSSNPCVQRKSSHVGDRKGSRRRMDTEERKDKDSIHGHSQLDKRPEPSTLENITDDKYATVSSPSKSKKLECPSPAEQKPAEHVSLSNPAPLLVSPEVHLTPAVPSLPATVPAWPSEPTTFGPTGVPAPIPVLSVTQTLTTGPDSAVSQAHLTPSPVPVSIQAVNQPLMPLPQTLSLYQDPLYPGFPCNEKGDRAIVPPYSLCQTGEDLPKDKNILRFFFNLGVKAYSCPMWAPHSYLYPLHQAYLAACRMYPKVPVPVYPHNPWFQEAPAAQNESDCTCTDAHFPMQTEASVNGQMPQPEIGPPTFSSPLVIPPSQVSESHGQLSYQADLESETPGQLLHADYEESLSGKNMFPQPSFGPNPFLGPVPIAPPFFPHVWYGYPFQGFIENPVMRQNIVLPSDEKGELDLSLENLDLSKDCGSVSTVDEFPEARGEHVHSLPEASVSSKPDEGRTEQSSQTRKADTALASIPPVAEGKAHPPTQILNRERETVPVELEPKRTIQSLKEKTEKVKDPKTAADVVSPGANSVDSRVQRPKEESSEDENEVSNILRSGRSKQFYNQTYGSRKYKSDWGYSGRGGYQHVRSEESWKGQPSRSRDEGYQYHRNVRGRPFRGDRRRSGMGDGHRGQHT
Method in brief: as §1

OTUD5 = target: T5, OTUD5 (UniProt Q96G74)
T5 sequence (whole entry): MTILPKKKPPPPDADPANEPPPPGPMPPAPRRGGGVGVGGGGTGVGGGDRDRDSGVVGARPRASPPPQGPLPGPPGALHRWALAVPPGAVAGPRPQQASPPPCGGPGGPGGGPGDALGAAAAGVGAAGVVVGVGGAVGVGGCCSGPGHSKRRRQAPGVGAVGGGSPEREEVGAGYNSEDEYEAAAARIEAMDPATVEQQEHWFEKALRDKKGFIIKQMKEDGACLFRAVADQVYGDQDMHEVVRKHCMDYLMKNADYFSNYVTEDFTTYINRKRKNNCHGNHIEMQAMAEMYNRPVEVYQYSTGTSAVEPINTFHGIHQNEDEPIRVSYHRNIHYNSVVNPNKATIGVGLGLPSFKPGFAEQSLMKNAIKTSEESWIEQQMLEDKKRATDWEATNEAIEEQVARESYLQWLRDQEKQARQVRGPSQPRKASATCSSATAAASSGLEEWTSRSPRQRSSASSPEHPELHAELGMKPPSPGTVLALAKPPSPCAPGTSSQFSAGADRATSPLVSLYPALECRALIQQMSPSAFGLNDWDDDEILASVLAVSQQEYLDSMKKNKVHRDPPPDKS
Method in brief: as §1

Measured: log2 ratio of Biotin-Ahx-Ub-VS probe labelling

O=C(CCl)Nc1cc2c(cc1Cl)OCCO2
active: BAP1 -3.65
inactive: ALG13 -0.314 | ATXN3 0.00781 | EIF3F -0.138 | EIF3H 0.0273 | FAM105A 0.123 | OTUB1 0.157 | OTUD4 -0.327 | OTUD5 -0.173
